Records with an inconclusive call do not appear. The source made the active and inactive calls. The calls were made as follows: active = hit-call score of the fitted dose curve at least 0.9, where 1 is the maximum; inconclusive = response in the unintended direction; inactive = score below 0.9.
These compounds were tested against Bile acid receptor (Homo sapiens) (UniProt Q96RI1) (assay: OT_FXR_FXRSRC1_0480: Odyssey Thera (OT) 8-hour HEK293T Protein-Complementation Assay for Farnesoid X receptor/SRC-1 Co-activator (AID 2283383)).
Sequence of Bile acid receptor (Homo sapiens) (Q96RI1 whole entry, looked up, the tested form may be a part): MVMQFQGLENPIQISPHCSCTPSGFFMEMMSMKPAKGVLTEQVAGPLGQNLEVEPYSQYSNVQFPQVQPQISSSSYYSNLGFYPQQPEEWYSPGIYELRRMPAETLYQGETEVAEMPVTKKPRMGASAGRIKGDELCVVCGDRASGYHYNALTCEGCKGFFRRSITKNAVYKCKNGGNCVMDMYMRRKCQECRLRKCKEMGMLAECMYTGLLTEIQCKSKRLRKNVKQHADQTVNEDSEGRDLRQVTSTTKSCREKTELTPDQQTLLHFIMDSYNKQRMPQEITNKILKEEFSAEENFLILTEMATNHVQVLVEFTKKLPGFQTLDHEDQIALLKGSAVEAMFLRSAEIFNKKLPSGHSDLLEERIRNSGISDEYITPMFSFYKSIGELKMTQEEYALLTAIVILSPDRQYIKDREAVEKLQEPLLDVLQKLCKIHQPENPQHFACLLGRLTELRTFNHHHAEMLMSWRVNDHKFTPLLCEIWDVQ
Protocol: OT_FXR_FXRSRC1_0480 is a cell-based assay that uses HEK293T, a human kidney cell line, with measurements taken at 8 hours after chemical dosing in a 384-well plate.OT_FXR_FXRSRC1_0480 is one of one assay component(s) measured or calculated from the OT_FXR_FXRSRC1_0480 assay. It is designed to make measurements of protein fragment complementation, a form of binding reporter, as detected with fluorescence intensity signals by Protein-fragment Complementation technology.Data from the assay component OT_FXR_FXRSRC1_0480 was analyzed into 1 assay endpoint. This assay endpoint, OT_FXR_FXRSRC1_0480, was analyzed in the positive analysis fitting direction relative to DMSO as the negative control and baseline of activity. Using a type of binding reporter, measures of receptor for gain-of-signal activity can be used to understand the binding at the pathway-level as they relate to the gene NR1H4. Furthermore, this assay endpoint can be referred to as a primary readout, because the performed assay has only produced 1 assay endpoint. To generalize the intended target to other relatable targets, this assay endpoint is annotated to the nuclear receptor intended target family, where the subfamily is non-steroidal.
Protein-fragment complementation assay, or PCA, is a method for the identification and quantification of protein-protein interactions. In the PCA, the proteins of interest ("bait" and "prey") are each covalently linked to fragments of a third protein (e.g. DHFR, which acts as a "reporter"). Interaction between the bait and the prey proteins brings the fragments of the reporter protein in close proximity to allow them to form a functional reporter protein whose activity can be measured.
`CCCCCCC(C)(C)C(=O)O` was tested, and the outcome was “inactive”.
In the case of `CCCCCC(C)OC(=O)COc1ccc(Cl)c2cccnc12` (configuration not stated), the AC50 is reported as 44 µM (active).
In the case of `CCc1ccccc1O`, the outcome is reported as “inactive”.
In the case of `CN(Cc1cnc2nc(N)nc(N)c2n1)c1ccc(C(=O)N[C@@H](CCC(=O)O)C(=O)O)cc1`, the outcome is reported as “inactive”.
In the case of `Cc1[nH]nc2c1N=C(c1ccccc1Cl)c1cc([N+](=O)[O-])ccc1N2`, the AC50 is reported as 1.06 µM (active).
For `C=CC(C)(CCC=C(C)C)OC(C)=O` (configuration not stated), the AC50 was 76 µM (active).
`CCCCCCCCCC=CCC1CC(=O)OC1=O` (configuration not stated) was tested, and the outcome was “inactive”.
In the case of `COc1cc([N+](=O)[O-])ccc1N`, the outcome is reported as “inactive”.
With `CCCCCCc1ccc(N)cc1` the AC50 was 17 µM (active).
`CCCCc1ccc2ccccc2c1S(=O)(=O)O` was tested, and the outcome was “inactive”.
With `Cc1cc(C(C)(C)C)c(O)c(C(C)(C)C)c1` the AC50 was 11.3 µM (active).
For `O=C(CCCN1CCC(O)(c2ccc(Cl)cc2)CC1)c1ccc(F)cc1`, the outcome was “inactive”.
With `O=S(=O)(O)c1ccccc1` the outcome was “inactive”.
For `CCCCc1oc2ccccc2c1C(=O)c1cc(I)c(OCCN(CC)CC)c(I)c1`, the AC50 was 9.16 µM (active).
With `O=C(c1ccccc1)c1ccccc1` the outcome was “inactive”.
`CC(C)[C@@H]1CC[C@@H](C)C[C@H]1O` was tested, and the outcome was “inactive”.
For `Cc1cc(C(=C2C=CC(=Nc3ccc(S(=O)(=O)O)cc3)C=C2)c2ccc(Nc3ccc(S(=O)(=O)O)cc3)cc2)cc(S(=O)(=O)O)c1N`, the outcome was “inactive”.

Source: PubChem BioAssay (EPA / NIEHS)
